About 83,000 compounds went through this panel and 20% of them were active in at least one assay; those are over-represented in the sample as a whole.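 Single-concentration screen, 48 h exposure, 96-well plates. Endpoint: percent growth. Below 10 = active.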 A number with no mark means an inactive call. Calls of active or inactive are those of the source.
Assays:
Experiment in all cases: NCI-60 one-dose screen, 48 h (100 = growth as untreated, 0 = no growth, -100 = all killed)
SR leukemia = conditions: 10 µM unless noted
RPMI-8226 leukemia = conditions: 10 µM unless noted
OVCAR-8 ovarian = conditions: 10 µM unless noted
OVCAR-5 ovarian = conditions: 10 µM unless noted
OVCAR-4 ovarian = conditions: 10 µM unless noted
SK-OV-3 ovarian = conditions: 10 µM unless noted
IGROV1 ovarian = conditions: 10 µM unless noted
OVCAR-3 ovarian = conditions: 10 µM unless noted
HS 578T breast = conditions: 10 µM
NCI/ADR-RES ovarian = conditions: 10 µM unless noted
T-47D breast = conditions: 10 µM unless noted
BT-549 breast = conditions: 10 µM unless noted
MDA-MB-435 melanoma = conditions: 10 µM unless noted
SW-620 colon = conditions: 10 µM unless noted
MCF7 breast = conditions: 10 µM unless noted
HCT-116 colon = conditions: 10 µM unless noted
HCC-2998 colon = conditions: 10 µM unless noted
KM12 colon = conditions: 10 µM unless noted

Row | Structure (SMILES) | growth (SR leukemia) | growth (RPMI-8226 leukemia) | growth (OVCAR-8 ovarian) | growth (OVCAR-5 ovarian) [%] | growth (OVCAR-4 ovarian) | growth (SK-OV-3 ovarian) | growth (IGROV1 ovarian) | growth (OVCAR-3 ovarian) | growth (HS 578T breast) | growth (NCI/ADR-RES ovarian) | growth (T-47D breast) | growth (BT-549 breast) [%] | growth (MDA-MB-435 melanoma) | growth (SW-620 colon) | growth (MCF7 breast) [%] | growth (HCT-116 colon) | growth (HCC-2998 colon) | growth (KM12 colon)
1 | CC(=O)c1ccc(Nc2nc(Cl)nc(Oc3c(Cl)cccc3Cl)n2)cc1 | 82.3% | 70% | 92.5% | 105 | 67.2% | 100% | 89.1% | 90.9% | 74.3% | 93.6% | 79.8% | 84.7 | 89.9% | 88.6% | 74.9 | 84.9% | 106% | 98%
2 | COc1cc(NC(C)CCCN)c2ncccc2c1Oc1ccc(Cl)cc1 (centres undefined) | 53.2% | 63% | 84.8% | 84.6 | 56.3% | 98.6% | 64.6% | 60% | 70% | 77.3% | 76.8% | 86.2 | 90.7% | 73.5% | 71.3 | 58.3% | 49.8% | 69.2%
3 | COc1ccc(C(=O)c2c(N)nc3n2CCCC3)cc1OC | 84.3% | 99.3% | 95.4% | 111 | 107% | 105% | 99.4% | 109% | 108% | 107% | 101% | 93.9 | 104% | 101% | 99 | 91.9% | 114% | 101%
4 | CC(C)(C)c1ccc(Cn2c(-c3nonc3N)nc3ccccc32)cc1 | 28.2% | 61.9% | 80.1% | 99.2 | 98.4% | 61% | 66.6% | 69% | 85.1% | 75.8% | 53.6% | 90.2 | 8.66% (active) | 51.5% | 35.5 | 62.6% | 77.7% | 59.4%
5 | COc1ccc(-c2nsc3c2NC(=O)CC3c2cccc(F)c2)cc1 (centres undefined) | 15.4% | 47.1% | 60.4% | 57 | 92.1% | 58.9% | 57.2% | 9.37% (active) | 79.1% | 22.8% | 33.7% | 50.3 | -34.1% (active) | 18% | 26.4 | 22.9% | 78.5% | 16.7%
6 | CN1CCN(Cc2ccc(NC(=O)c3cncc(C#Cc4ccc(N)nc4)c3)cc2C(F)(F)F)CC1 | 1.34% (active) | 1.97% (active) | 20.1% | 12.5 | -8.78% (active) | -11% (active) | -18.2% (active) | 27.2% | -21.9% (active) | 25.6% | 8.16% (active) | 18.7 | 9.96% (active) | -15.3% (active) | 19.9 | 1.86% (active) | 29.8% | 5.75% (active)
7 | COc1ccc(-c2n[nH]nc2-c2cc(OC)c3c(c2)OCO3)cc1 | -30.8% (active) | 9.65% (active) | 6.23% (active) | 42.7 | 51.7% | -6.92% (active) | -17.4% (active) | -14.6% (active) | 15% | 0.386% (active) | 53.7% | 15.6 | -74.7% (active) | 22.6% | 15.9 | 5.38% (active) | -3.69% (active) | 2.06% (active)
8 | COc1c(-c2cc(-c3ccc(C)o3)[nH]c(=O)n2)c(O)cc2occc12 | 27.1% | 74.8% | 73% | 99 | 72.4% | 81.8% | 58.4% | 32.9% | 54.5% | 29.7% | 45.5% | 54 | -38.6% (active) | 22.3% | 28.1 | 42.8% | 92.1% | 36.1%

From PubChem BioAssay (NCI)
